High-throughput results (PubChem)
Most compounds without a hit are left out; they make up all but 1.1% or so of the library.
HTR5A inv ag: counter-screen for OPRM1-OPRD1 inverse agonists: human HTR5A inverse agonism. P47898. HTR5A cell line, luminescence. inhibition, % at 9.3 µM. actives 0.083% (n = 340,000). AID 504634; in the data active means inhibition mostly above about 23%, no sharp cut-off; inactive means mostly below about 18%
OPRM1-OPRD1 ag: OPRM1-OPRD1 heterodimerization agonism; P35372+P41143; cells, luminescence; activation, % at 9.3 µM; actives 0.3% (n = 340,000)
HTR5A ag: activates human HTR5A in OPRM1-OPRD1 agonist counter-screen; P47898; HTR5A agonist assay, luminescence, cell-based; activation, % at 9.3 µM; actives 0.61% (n = 340,000); AID 504692; in the data active means activation mostly above about 9.5%, no sharp cut-off; inactive means mostly below about 7.6%
MOR-DOR inv ag: inverse agonist of human OPRM1-OPRD1 heterodimerization; cell-based MOR-DOR heterodimer luminescence, inverse agonism; inhibition, % at 9.3 µM; actives 0.21% (n = 340,000); in the data active means inhibition above about 22%, passing the limit was not always enough
MOR-DOR ag conf: confirmation of human OPRM1-OPRD1 heterodimerization agonists; cells, MOR-DOR heterodimerization, luminescence complementation; actives 45% (n = 830); activation, % at 9.3 µM; shares compounds with OPRM1-OPRD1 ag
HTR5A ag ctr2: counter-screen for OPRM1-OPRD1 agonists: human HTR5A agonism. actives 8% (n = 830). activation, % at 9.3 µM. HTR5A agonist counterscreen, cell luminescence. shares compounds with OPRM1-OPRD1 ag; in the data active means activation above about 17%
Numbers stand for hits; – = inactive; · = no result shown; ! = a repeat was not active. Unless noted, no stated cut-off is given here; in the data, active means activation above about 18%; inactive means the rest.

SMILES	HTR5A inv ag	OPRM1-OPRD1 ag	HTR5A ag	MOR-DOR inv ag	MOR-DOR ag conf	HTR5A ag ctr2
O=C(CSC(=S)N1CCCC1)NCC(=O)Nc1ccccc1Br	–	–	–	–	·	·
COc1ccccc1N1CCN(C(c2cccs2)C(C)NC(=O)c2cccs2)CC1 (stereo not drawn)	–	23.4	–	–	–	–
CCN1CCN(CC(O)COc2ccc(C)c(C)c2)CC1 (stereo not drawn)	–	25!	–	–	–	–
Cc1ccc2c(Cl)c(Cc3ccccc3)c(=S)[nH]c2n1	–	21	–	–	35	–
Cc1c(Cl)cccc1NC(=S)NCC(c1cccnc1)N(C)C (stereo not drawn)	–	474	–	–	–	–
O=C1c2cccc3cccc(c23)C(=O)C1(O)O	–	–	–	46	·	·
NC(N)=NC(=O)c1nc(Cl)c(N2CCCCCC2)nc1N	–	72	–	–	95	–
Cc1oc2c(C)c(O)ccc2c(=O)c1-c1cnn(-c2ccccc2)c1	–	18	–	–	–	–
CC12C=CC(=O)C=C1CCC1C2C(=O)CC2(C)C1CCC2(O)C(=O)CO (stereo not drawn)	–	–	–	–	·	·
Cc1cccc2cc(C(c3nnnn3Cc3ccccc3)N3CCN(C)CC3)c(=O)[nH]c12 (stereo not drawn)	–	35	–	–	38	–
O=c1ccc2cc(S(=O)(=O)Nc3ccc(Br)cc3)ccc2o1	–	–	–	–	·	·
Cc1oc(-c2cccc(F)c2)nc1CN(Cc1ccccc1)C[C@@H]1CCC(=O)N1	–	29	–	–	–	–
COc1cc(C(=O)N(CCc2ccccc2)C2=CC3CCC(C2)N3C)cc(OC)c1OC (stereo not drawn)	–	18	–	–	–	–
O=C(CCCC(=O)c1ccc(O)cc1)c1ccc(O)cc1	–	–	–	–	·	·
COc1cc(C2C(C#N)=C(N)N(c3sc4c(c3C#N)CCCC4)C3=C2C(=O)CC(C)(C)C3)cc(OC)c1OC (stereo not drawn)	–	58	–	–	45	–
CCCN(CCC)C(=O)CSc1nc2n[nH]c(C)c2c(=N)n1-c1ccc(OCC)cc1	–	–	–	–	·	·
COc1ccccc1CN1CCN(C(CC(C)C)c2nnnn2Cc2cccs2)CC1 (stereo not drawn)	–	45.6	–	–	62.9	–
Cc1cccc(NC(=O)NNC(=O)CCc2ccccc2)c1	–	–	–	–	·	·
Cc1ccc(S(=O)(=O)N[C@H](C(=O)OCC(=O)NC(=O)C2CCCCC2)C(C)C)cc1	–	–	–	–	·	·
COc1ccc(-c2cn(-c3ccc(C)c(C)c3)c(=S)[nH]2)cc1OC	–	–	–	–	·	·
CCOc1ccc(C(=O)Nc2cccc(NC(=O)c3cccs3)c2)cc1[N+](=O)[O-]	–	–	–	–	·	·
CN(C)C(CNC(=O)C1CCN(C(=O)/C=C/c2ccccc2)CC1)c1ccccc1 (stereo not drawn)	–	20	–	–	–	–
Cc1cc(NC(=O)CCC(=O)N(CC(=O)NCC2CCCO2)c2cccc(F)c2)no1 (stereo not drawn)	–	–	–	–	·	·
Cc1ccc(-c2nn(-c3ccccc3)cc2CO)cc1	–	–	–	–	·	·
O=C(OC1C2CCC1C1CN(CCc3ccccc3)CC12)c1ccccc1 (stereo not drawn)	–	18.1	–	–	59.9	–
SMILES	HTR5A inv ag	OPRM1-OPRD1 ag	HTR5A ag	MOR-DOR inv ag	MOR-DOR ag conf	HTR5A ag ctr2
Cc1ccc2c(C)c(C(=O)N(Cc3cccs3)C3CCS(=O)(=O)C3)oc2c1 (stereo not drawn)	–	47	–	–	75	–
COC(=O)C1=C(C)N(CCCC(=O)O)C(=O)NC1c1ccccc1OS(=O)(=O)c1ccccc1[N+](=O)[O-] (stereo not drawn)	–	50.8	–	–	47.2	–
COc1ccccc1NC(=O)CCCc1nnc2n(C)c(=O)c3sccc3n12	–	–	–	–	·	·
Cc1ccc(/C=N/NC(=O)c2cccc(S(=O)(=O)Nc3cccc(Cl)c3)c2)o1	–	19.1	–	–	21.5	–
C/C(=N/Nc1ccnc2cc(Cl)ccc12)c1ccc(O)cc1	–	–	–	–	·	·
O=C(CC1CCCC1)Nc1cc(C(F)(F)F)ccc1-n1cncn1	–	–	–	–	·	·
Cc1ccc(S(=O)(=O)CCC(=O)OC2CC(C)OC2=O)cc1 (stereo not drawn)	–	–	–	–	·	·
